# Measured values from PubChem BioAssay (Tox21).
# A number with no mark means an inactive call. Records with an inconclusive call do not appear. A call without a number means that no potency is given here. The source made the active and inactive calls. Unless noted, calls come from the whole dose curve; as a rule, active = well fitted curve in the direction sought with a large enough effect in the repeat runs; inconclusive = weak or mixed curves; inactive = no such curve, though single readings can be large; an effect the other way counts as inactive or inconclusive.
# Assays:
# [1] = target: Thyrotropin receptor (Homo sapiens) (UniProt P16473); test: qHTS assay to identify small molecule antagonists of the thyroid stimulating hormone receptor (TSHR) signaling pathway (AID 1259385; calls by dose curve; note: nearly all actives have a fitted effect of over 20% in size)
# Summary of the method: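 TSHR-HEK293 cells (800/well) plated 18 h, then compounds with Ro20-1724 and TSH at 1.5 ng/mL final, 30 min at room temperature. cAMP quantified by HTRF (cAMP-d2/anti-cAMP-cryptate, 1 h); 15 concentrations in triplicate.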
# [2] = target: Progesterone receptor (Homo sapiens) (UniProt P06401); test: qHTS assay to identify small molecule agonists of the progesterone receptor (PR) signaling pathway (AID 1346784; calls by dose curve; note: nearly all actives have a fitted effect of over 30% in size; note: potency is the fitted concentration of half-maximal effect)
# Summary of the method: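 Using charcoal-stripped serum (2%) to limit endogenous steroids, PR-UAS-bla HEK 293T cells received compounds for 16 hr at 37C after 6 hr plating; beta-lactamase FRET fluorescence was recorded following 2 hr substrate loading at room temperature.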
# [3] = target: Progesterone receptor (Homo sapiens) (UniProt P06401); test: qHTS assay to identify small molecule antagonists of the progesterone receptor (PR) signaling pathway (AID 1346795; active = well fitted inhibition curve with a large enough effect in the signal ratio in the repeat runs, not every such curve was filed as active; the % refers to the signal ratio)
# Summary of the method: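 Inhibition of R5020-induced (1 nM final) beta-lactamase reporter signal in PR-UAS-bla HEK293T cells was scored by FRET fluorescence after overnight (16 hr) compound treatment.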
# [4] = qHTS assay to identify small molecule antagonists of the progesterone receptor (PR) signaling pathway - cell viability counter screen (AID 1346798); note: series mostly up to about 92 µM; nearly all actives have a fitted effect of over 50% in size
# Summary of the method: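 ATP content as viability readout: CellTiter-Glo luminescence, 30 min room temperature, in PR-UAS-bla HEK293T cells after 16 hr compound/R5020 treatment at 37C and 5% CO2.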
# [5] = qHTS assay to identify small molecule agonists of the progesterone receptor (PR) signaling pathway - cell viability counter screen (AID 1346799; calls by dose curve; note: nearly all actives have a fitted effect of over 45% in size)
# Summary of the method: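 Cytotoxicity in PR-bla HEK293T cells: 16 h compound, 37C; CellTiter-Glo added post-FRET read; luminescence after 30 min RT.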
# [6] = qHTS assay to identify small molecule antagonists of the TGF-beta/Smad signaling pathway - cell viability counter screen (AID 1346824); note: nearly all actives have a fitted effect of over 50% in size
# Summary of the method: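 SBE-bla HEK 293T cells, incubated overnight, then compound plus 0.25 ng/mL TGF-beta1 (stock added) for 5 hr at 37 C. Viability was read in the same wells by CellTiter-Glo luminescence after 30 min at room temperature.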
# [7] = qHTS assay to identify small molecule agonists of the TGF-beta/Smad signaling pathway (AID 1346859; active = well fitted activation curve with a large enough effect in the signal ratio in the repeat runs, not every such curve was filed as active; the % refers to the signal ratio; note: series mostly up to about 77 µM)
# Summary of the method: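 Stable Smad binding element-beta-lactamase HEK 293T cells; 5 hr compound exposure at 37 C under 5% CO2; 2 hr room-temperature substrate step; fluorescence excited at 405 nm, collected at 460 nm and 530 nm.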
# [8] = qHTS assay to identify small molecule agonists of the estrogen receptor alpha (ER-alpha) signaling pathway in the presence of an antagonist - cell viability counter screen (AID 1259386);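 note: series mostly up to about 92 µM; cells exposed to compounds for 22 h at 37 °C before the viability read; nearly all actives have a fitted effect of over 30% in size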
# Summary of the method: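 Read-out: CellTiter-Fluor fluorescence after 1hr reagent incubation, measured in the same wells as the luciferase readout. VM7Luc4E2 cells were exposed to 15 compound concentrations with 10.0nM ICI-182,780 for 22hr at 37C.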
# [9] = target: Thyrotropin-releasing hormone receptor (Homo sapiens) (UniProt P34981); test: qHTS assay to identify small molecule antagonists of the thyrotropin-releasing hormone receptor (TRHR) signaling pathway (AID 1346877; active = well fitted inhibition curve with a large enough effect in the repeat runs, not every such curve was filed as active; note: series mostly up to about 51 µM)
# Summary of the method: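 HEK293/TRHR cells, 18 h, 37 °C; Ca2+ dye 2 h; cpd 5 min RT; TRH 1 nM final; fluorescence read 3 min, 1 s intervals; 15 concs, triplicate.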
# [10] = qHTS assay to identify small molecule agonists of the TGF-beta/Smad signaling pathway - cell viability counter screen (AID 1346829); note: top concentration of the series differs between compounds; nearly all actives have a fitted effect of over 45% in size
# Summary of the method: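 SBE-bla HEK 293T cells plated overnight, compound exposure 5 hr at 37 C. Viability read in the same wells by CellTiter-Glo luminescence after 30 min at room temperature, following the beta-lactamase read.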
# Sequence of Thyrotropin-releasing hormone receptor (Homo sapiens) (P34981 whole entry, looked up): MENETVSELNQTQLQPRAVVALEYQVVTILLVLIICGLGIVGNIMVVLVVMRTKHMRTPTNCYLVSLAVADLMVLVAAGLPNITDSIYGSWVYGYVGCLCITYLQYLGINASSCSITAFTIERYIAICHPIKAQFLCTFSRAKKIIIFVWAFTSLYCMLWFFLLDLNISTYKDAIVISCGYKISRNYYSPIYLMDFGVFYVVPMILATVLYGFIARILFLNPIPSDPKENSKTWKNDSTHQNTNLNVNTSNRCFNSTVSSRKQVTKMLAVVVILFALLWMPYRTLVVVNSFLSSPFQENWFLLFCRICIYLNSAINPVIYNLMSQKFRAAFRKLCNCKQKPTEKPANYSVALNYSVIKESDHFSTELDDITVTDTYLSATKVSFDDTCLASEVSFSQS
# Sequence of Thyrotropin receptor (Homo sapiens) (P16473 whole entry, looked up): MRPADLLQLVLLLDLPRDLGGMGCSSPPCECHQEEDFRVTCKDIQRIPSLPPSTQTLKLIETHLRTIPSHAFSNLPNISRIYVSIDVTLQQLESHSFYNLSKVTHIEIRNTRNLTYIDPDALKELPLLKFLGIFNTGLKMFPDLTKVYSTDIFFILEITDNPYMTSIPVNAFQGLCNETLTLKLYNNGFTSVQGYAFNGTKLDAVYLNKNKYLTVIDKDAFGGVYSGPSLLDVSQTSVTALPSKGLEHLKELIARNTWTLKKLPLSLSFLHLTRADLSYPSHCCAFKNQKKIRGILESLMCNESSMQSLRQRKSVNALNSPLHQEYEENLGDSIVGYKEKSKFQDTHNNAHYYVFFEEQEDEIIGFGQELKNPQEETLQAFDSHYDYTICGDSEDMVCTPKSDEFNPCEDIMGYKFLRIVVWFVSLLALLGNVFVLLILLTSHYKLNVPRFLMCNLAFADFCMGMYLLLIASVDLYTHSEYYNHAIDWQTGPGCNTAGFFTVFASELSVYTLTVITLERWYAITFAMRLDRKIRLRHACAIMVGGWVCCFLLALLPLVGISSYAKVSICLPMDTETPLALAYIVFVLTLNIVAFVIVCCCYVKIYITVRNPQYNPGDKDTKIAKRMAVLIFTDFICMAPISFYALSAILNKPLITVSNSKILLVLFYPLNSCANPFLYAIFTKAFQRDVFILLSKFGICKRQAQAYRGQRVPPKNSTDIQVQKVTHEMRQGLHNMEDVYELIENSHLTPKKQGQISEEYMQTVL
# Sequence of Progesterone receptor (Homo sapiens) (P06401 whole entry, looked up): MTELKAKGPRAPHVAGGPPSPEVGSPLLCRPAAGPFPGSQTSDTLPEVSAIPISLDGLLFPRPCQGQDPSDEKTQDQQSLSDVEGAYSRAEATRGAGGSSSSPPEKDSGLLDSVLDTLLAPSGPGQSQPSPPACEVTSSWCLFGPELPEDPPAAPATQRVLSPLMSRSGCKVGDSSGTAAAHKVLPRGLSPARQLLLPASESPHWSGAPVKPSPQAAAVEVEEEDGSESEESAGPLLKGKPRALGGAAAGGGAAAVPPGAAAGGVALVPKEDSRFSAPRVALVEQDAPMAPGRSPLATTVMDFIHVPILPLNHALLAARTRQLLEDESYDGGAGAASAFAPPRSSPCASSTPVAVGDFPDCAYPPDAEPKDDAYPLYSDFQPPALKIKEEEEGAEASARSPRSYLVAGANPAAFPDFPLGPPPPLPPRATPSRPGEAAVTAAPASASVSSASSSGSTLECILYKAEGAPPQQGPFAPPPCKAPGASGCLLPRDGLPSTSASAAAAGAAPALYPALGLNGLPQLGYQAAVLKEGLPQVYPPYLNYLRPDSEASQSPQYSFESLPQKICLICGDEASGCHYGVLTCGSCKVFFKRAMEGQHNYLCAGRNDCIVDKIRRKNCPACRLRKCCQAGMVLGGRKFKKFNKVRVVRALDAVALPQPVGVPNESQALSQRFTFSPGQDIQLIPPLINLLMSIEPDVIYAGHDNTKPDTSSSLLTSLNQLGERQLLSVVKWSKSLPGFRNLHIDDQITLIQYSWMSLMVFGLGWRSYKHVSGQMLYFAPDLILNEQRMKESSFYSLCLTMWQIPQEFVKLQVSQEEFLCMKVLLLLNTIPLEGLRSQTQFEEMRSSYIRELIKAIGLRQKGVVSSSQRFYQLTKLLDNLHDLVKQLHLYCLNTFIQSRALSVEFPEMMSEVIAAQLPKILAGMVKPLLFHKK
compound,measurement,setting,value
CCCCc1ccc2cccc(S(=O)(=O)O)c2c1,Potency,[1],inactive
same,Potency,[2],inactive
same,Potency,[3],inactive
same,Potency,[4],inactive
same,Potency,[5],inactive
same,outcome,[6],inactive
same,outcome,[7],inactive
COc1ccc(N=[N+]([O-])c2ccc(OC)cc2)cc1,Potency,[1],inactive
same,outcome,[8],inactive
same,Potency,[3],inactive
same,outcome,[6],inactive
same,outcome,[7],inactive
same,outcome,[9],inactive
C=C(C)C1CC=C(C)C(O)C1 (centres undefined),Potency,[1],inactive
same,outcome,[8],inactive
same,Potency,[2],17.3 µM (active)
same,Potency,[4],inactive
same,outcome,[6],inactive
same,outcome,[10],inactive
same,outcome,[7],inactive
same,outcome,[9],inactive
Nc1ncnc2c1ncn2Cc1c(F)cccc1Cl,Potency,[1],inactive
same,Potency,[2],inactive
same,Potency,[3],inactive
same,Potency,[4],inactive
same,Potency,[5],inactive
same,outcome,[10],inactive
same,outcome,[7],inactive
same,outcome,[9],inactive
NS(=O)(=O)c1cc2c(cc1C(F)(F)F)NC(Cc1ccccc1)NS2(=O)=O (centres undefined),Potency,[1],inactive
same,Potency,[2],inactive
same,Potency,[3],inactive
same,Potency,[4],inactive
same,Potency,[5],inactive
same,outcome,[6],inactive
same,outcome,[7],inactive
same,outcome,[9],inactive
CC(=O)NC(Cc1ccccc1)C(=O)O (centres undefined),Potency,[1],inactive
same,outcome,[8],inactive
same,Potency,[2],inactive
same,Potency,[4],inactive
same,Potency,[5],inactive
same,outcome,[6],inactive
same,outcome,[10],inactive
same,outcome,[7],inactive
same,outcome,[9],inactive
CCC(C)(C)C1CCC(OC)CC1 (centres undefined),Potency,[1],inactive
same,Potency,[2],inactive
same,Potency,[3],inactive
same,Potency,[4],inactive
same,Potency,[5],inactive
same,outcome,[6],inactive
same,outcome,[10],inactive
same,outcome,[7],inactive
same,outcome,[9],inactive
CC1(C)OC(=O)Nc2ccc(Br)cc21,Potency,[1],inactive
same,outcome,[8],inactive
same,Potency,[2],inactive
same,Potency,[4],inactive
same,Potency,[5],inactive
same,outcome,[6],inactive
same,outcome,[10],inactive
same,outcome,[7],inactive
same,outcome,[9],inactive
CCOC(=O)[C@H](CCc1ccccc1)N[C@@H](C)C(=O)N1CCC[C@H]1C(=O)O,Potency,[1],inactive
same,outcome,[8],inactive
same,Potency,[4],inactive
same,Potency,[5],inactive
same,outcome,[6],inactive
same,outcome,[10],inactive
same,outcome,[7],inactive
same,outcome,[9],inactive
FC(F)(F)C(F)(F)C(F)(F)C(F)(F)C(F)(F)C(F)(F)C(F)(F)C(F)(F)C(F)(F)C(F)(F)F,"activity change, negative = inhibition",[1],-3.91% [at 8.39 µM]
same,activation,[2],2.84% [at 8.39 µM]
same,"activity change, negative = inhibition",[3],0.137% [at 8.39 µM]
same,"activity change, negative = cytotoxicity",[4],3.97% [at 8.39 µM]
same,"activity change, negative = cytotoxicity",[5],0% [at 8.39 µM]
same,"viability change, negative = cytotoxic",[6],-11.6% [at 6.97 µM]
same,"activity change, negative = cytotoxicity",[10],13.6% [at 6.97 µM]
same,activation,[7],2.81% [at 6.97 µM]
same,"activity, negative = inhibition",[9],0.552% [at 4.65 µM]
CC(C)=CCC/C(C)=C/C(=O)O,outcome,[8],inactive
same,Potency,[2],inactive
same,Potency,[3],inactive
same,Potency,[4],inactive
same,Potency,[5],inactive
same,outcome,[6],inactive
same,outcome,[10],inactive
same,outcome,[7],inactive
same,outcome,[9],inactive
CC1=CCC2C(C1)C2(C)C (centres undefined),Potency,[1],inactive
same,Potency,[2],inactive
same,Potency,[3],inactive
same,outcome,[6],inactive
same,outcome,[7],inactive
same,outcome,[9],inactive
N#CCN(CC#N)CCN(CC#N)CC#N,Potency,[1],inactive
same,Potency,[2],inactive
same,Potency,[3],inactive
same,Potency,[4],inactive
same,Potency,[5],inactive
same,outcome,[10],inactive
same,outcome,[7],inactive
same,outcome,[9],inactive
CC(=O)O[C@H](CC(=O)[O-])C[N+](C)(C)C,Potency,[1],inactive
same,Potency,[3],inactive
same,Potency,[4],inactive
same,Potency,[5],inactive
same,outcome,[6],inactive
same,outcome,[7],inactive
same,outcome,[9],inactive
COc1cc(CCC(C)=O)ccc1O,Potency,[1],inactive
same,Potency,[2],inactive
same,Potency,[3],inactive
same,Potency,[5],inactive
same,outcome,[6],inactive
same,outcome,[7],inactive
NC1CCN(c2cccc(Cl)n2)CC1,outcome,[8],inactive
same,Potency,[2],inactive
same,Potency,[3],inactive
same,Potency,[4],inactive
same,Potency,[5],inactive
same,outcome,[6],inactive
same,outcome,[10],inactive
same,outcome,[7],inactive
same,outcome,[9],inactive
CC(=O)c1ccc(C)cc1,Potency,[1],inactive
same,Potency,[2],inactive
same,Potency,[3],inactive
same,Potency,[5],inactive
same,outcome,[6],inactive
same,outcome,[10],inactive
same,outcome,[7],inactive
same,outcome,[9],inactive
